Results: PubChem BioAssay AID540321 (Johns Hopkins Ion Channel Center, 2011)
Calls of active or inactive are those of the source.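 The calls were made as follows: active = Inhibition of the Kir2.1 potassium channel over 30% at some tested dose, plus a fitted dose response curve; inactive = no Kir2.1 inhibition at any dose, or no curve fitted.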

target: Inward rectifier potassium channel 2 (Mus musculus) (UniProt P35561); test: Kir2.1 channel inhibition, specificity check, SAR follow-up, selectivity assay for KCNK9 inhibitor project, cell-based, FluxOR thallium flux, CRC round 2 (AID 540321); settings: Kir2.1-expressing cells; series mostly up to 30 µM
Sequence (P35561 whole entry, looked up): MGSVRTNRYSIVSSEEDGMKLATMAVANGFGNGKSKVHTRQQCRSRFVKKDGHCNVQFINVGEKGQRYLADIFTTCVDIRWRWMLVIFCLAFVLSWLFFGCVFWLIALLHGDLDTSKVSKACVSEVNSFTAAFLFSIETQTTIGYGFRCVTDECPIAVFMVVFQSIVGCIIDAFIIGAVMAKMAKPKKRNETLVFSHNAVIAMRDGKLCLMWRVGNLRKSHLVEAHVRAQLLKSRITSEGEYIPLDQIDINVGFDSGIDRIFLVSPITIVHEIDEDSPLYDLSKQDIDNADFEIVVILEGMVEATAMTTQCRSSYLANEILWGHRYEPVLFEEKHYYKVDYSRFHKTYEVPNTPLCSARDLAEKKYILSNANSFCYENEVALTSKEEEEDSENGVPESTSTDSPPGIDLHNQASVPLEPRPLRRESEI

outcome, inactive:
CCOc1ccccc1C(=O)Nc1cccc(NC(=O)c2ccccc2C(F)(F)F)c1
O=C(Nc1cccc(NC(=O)c2cccs2)c1)c1ccccc1
CC(c1ccccc1)n1c(-c2ccco2)n[nH]c1=S (stereo not given)
CC(C1CC2CCC1C2)n1c(-c2ccc(Cl)cc2)n[nH]c1=S (stereo not given)
Cc1cccc(C(=O)Nc2cccc(NC(=O)c3ccc(C(C)(C)C)cc3)c2)c1
Cc1ccccc1C(=O)Nc1cccc(NC(=O)c2ccccc2)c1
CC(C)(C)c1ccc(C(=O)Nc2cccc(NC(=O)c3ccccc3)c2)cc1
CCOc1ccccc1NC(=O)c1cccc(NC(=O)c2ccccc2C)c1
COc1cccc(-c2n[nH]c(=S)n2C(C)C2CC3CCC2C3)c1 (stereo not given)
O=C(Nc1cccc(NC(=O)c2cccc(C(F)(F)F)c2)c1)c1ccccc1
O=C(Nc1cccc(NC(=O)c2ccccc2C(F)(F)F)c1)c1ccccc1
Cc1ccccc1-c1n[nH]c(=S)n1C(C)C1CC2CCC1C2 (stereo not given)
CCOc1ccccc1NC(=O)c1cccc(NC(=O)CC2CCCCC2)c1
COc1cccc(C(=O)Nc2cccc(NC(=O)c3cccc(C)c3)c2)c1
COc1ccc(-c2n[nH]c(=S)n2C(C)C2CC3CCC2C3)cc1 (stereo not given)
CCOc1ccccc1NC(=O)c1cccc(NC(=O)C2CC2)c1
O=C(Nc1cccc(NC(=O)c2ccc(C(F)(F)F)cc2)c1)c1ccccc1
COc1ccccc1NC(=O)c1cccc(NC(=O)c2ccccc2C(F)(F)F)c1
CCOc1ccccc1NC(=O)c1cccc(NC(=O)CC2CCCC2)c1
Cc1cccc(C(=O)Nc2cccc(NC(=O)c3ccccc3OC(F)(F)F)c2)c1
O=C(Nc1cccc(NC(=O)c2ccccc2)c1)c1ccccc1
Cc1cccc(C(=O)Nc2cccc(NC(=O)c3ccccc3C(C)C)c2)c1
Cc1ccc(-c2n[nH]c(=S)n2C(C)C2CC3CCC2C3)cc1 (stereo not given)
CCOc1ccccc1C(=O)Nc1cccc(NC(=O)C2CCCC2)c1
CCOc1ccccc1NC(=O)c1cccc(NC(=O)C2CCCO2)c1 (stereo not given)
CCOc1ccccc1NC(=O)c1cccc(NC(=O)c2ccc(C(F)(F)F)cc2)c1
CN(C)c1ccc(C(=O)Nc2cccc(NC(=O)c3ccccc3)c2)cc1
Cc1cccc(C(=O)Nc2cccc(NC(=O)c3ccccc3C(F)(F)F)c2)c1
Cc1cccc(C(=O)Nc2cccc(NC(=O)c3cccs3)c2)c1
COc1ccccc1NC(=O)c1cccc(NC(=O)c2ccccc2OC)c1
CCOc1ccccc1NC(=O)c1cccc(NC(=O)c2ccccc2OC(F)(F)F)c1
O=C(Nc1cccc(NC(=O)c2ccsc2)c1)c1ccccc1
Cc1cccc(C(=O)Nc2cccc(NC(=O)c3ccccc3OCC(C)C)c2)c1
O=C(Nc1cccc(NC(=O)c2cccc(F)c2)c1)c1ccccc1
Cc1cccc(C(=O)Nc2cccc(NC(=O)c3ccccc3C)c2)c1
